Consider 57 compounds from PubChem BioAssay AID651819 (National Center for Advancing Translational Sciences (NCATS), 2012).

Where “and” joins values, the source holds several entries; their conditions need not be identical. Equal values may be shown once. The whole screen tested about 360,000 compounds, of which about 1,100 (0.31%) were called active. The full list was thinned out, with actives kept by preference. Unmarked numbers belong to inactive results. No stated cut-off is given here; in the data, active means activity change below about -30%; inactive means the rest.
On the % scale 0 is the no-effect control and ±100 the full control effect.

The assay concerns cytosolic chaperonin (CCT/TRiC complex). Put plainly: High-Throughput Screening for Modulators of Cytosolic Chaperonin Activity. The settings on record: purified chaperonin ATPase assay, HTRF ADP detection, 30 min; hits give low values. An outline of the steps: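 TRiC (40 or 20 nM final, by batch activity) in 30 mM Tris pH 7.4, 100 mM KCl, 5 mM MgCl2, 1 mM DTT was treated with compound at 76 uM single dose, then 10 uM ATP, 30 min at 37 °C. ADP was read by HTRF Transcreener.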
For the compound `CC(=O)c1c(C)[nH]c(C(=O)COc2ccc3c(C)cc(=O)oc3c2)c1C`, the activity change is -0.599%.
With `O=C(Cn1c[n+](CC(=O)c2ccc([N+](=O)[O-])cc2)cn1)c1ccc([N+](=O)[O-])cc1`, the activity change is 1.85% and -0.852%.
Under `CSCCC(=O)N1CCCC(CNC(=O)c2ccccc2Cl)C1` (configuration not stated) stands -0.386%; under `Nc1nonc1-n1nnc(C(=O)N/N=C/c2cc(Br)ccc2O)c1CSC1=NCCS1`, 1.21%.
Under `CCOC(=O)N/N=C1\CC(C)S(=O)(=O)c2ccc(Cl)cc21` (configuration not stated) stands -3.43%; under `COc1ccc(NC(=O)CC(NC(C)c2ccccc2)C(=O)O)cc1` (configuration not stated), -0.408%.
With `CN1CCN(c2ccncc2S(=O)(=O)N2CCCC2)CC1`, the activity change is -0.238%.
In the case of `Cc1nn(CC(=O)NC2CCCCC2)c(=O)c2cccn12`, the activity change is 0.008%.
As to `O=C(NCc1cccnc1)c1cnc2ccccc2n1`, the activity change is -37.4% (active).
As for `CN1CCN(c2cc3c(cc2F)c(=O)c(C(=O)O)cn3CCF)CC1`, the activity change was -35.1% (active).
For the compound `O=C(Nc1cc(-c2nc3ncccc3o2)ccc1Cl)c1ccco1`, the activity change was -2.43%.
Take `CN(C)S(=O)(=O)N1CCC(Oc2cccc(C(=O)NCCCC3CCCC3)c2)CC1`: the activity change is -87.6% (active).
On to `CN1CCN(CC#CCC2(O)c3ccccc3-c3ccccc32)CC1`, for which the activity change is -0.316%.
Turning to `CCCN(C(=O)COC(=O)CNS(=O)(=O)c1ccc(NC(C)=O)cc1)C1CCS(=O)(=O)C1` (configuration not stated), the activity change was -0.677%.
Then `CC(C)C(NC(=O)C1CCC(C(C)(C)C)CC1)C(=O)NCCCN1CCCCC1` (configuration not stated), with 0.128%.
Then `CC1(C(=O)Nc2cccc3cccnc23)CCN1C(=O)CCC1CCCC1` (configuration not stated), with 1.06%.
Under `S=c1nccc(-c2cc(Cl)sc2Cl)[nH]1` stands -49.1% (active).
For `COc1ccc(NC(=O)CSc2nnnn2-c2cccc(OC)c2)cc1`, the activity change was 1.8%.
Then `COc1ccc(Nc2cc(Sc3ccc(OC)cc3)ncn2)cc1`, with -0.999%; and `Cc1cc(C(F)F)nn1CC(=O)NC1CCCCCC1`, with -0.636%; and `CN(C)C(=O)CCc1ccc2c3c([nH]c2c1)[C@]1(CCC2CCCC2)[C@@H](C(=O)N2CCOCC2)C[C@H](CC(=O)NCc2ccco2)C(=O)N1CC3`, with 0.536%.
For `CCOc1ccccc1NC(=O)CCc1nnc2ccc(NCc3ccco3)nn12`, the activity change was 1.37%.
Then `O=C1/C(=C\c2cccnc2)CN(Cc2ccccc2)C/C1=C\c1cccnc1`, with -1.65%; and `COc1ccc(Nc2ncnc3sc(C)cc23)cc1`, with -82.2% (active); and `Cc1noc(C)c1S(=O)(=O)N1CCCC(C(=O)Nc2nccs2)C1` (configuration not stated), with -0.498%.
Then `COC(=O)CN(c1nc(C)c(Cl)c(OC)n1)S(=O)(=O)c1ccc(C)cc1`, with 2.28%; and `O=C(CSCc1c(Cl)cccc1Cl)NN1C(=O)c2ccccc2C1=O`, with -44% (active).
Consider `COC(=O)c1ccccc1NC(=O)CSc1ccccn1`, for which the activity change was -2.39%.
Then `COC(=O)C[C@H]1C[C@@H]2c3cc(N(C)C)ccc3O[C@@H]2[C@H](CO)O1`, with -1.3%.
Regarding `O=C1CCC(=O)N1c1ccc(NCCc2ccccc2F)c([N+](=O)[O-])c1`, the activity change was -1.58%.
Take `O=C(Cn1nc([N+](=O)[O-])nc1Br)NC1CCCCC1`: the activity change is -63% (active).
Under `COc1ccc(C2=NOC3(CC(=O)N(c4ccc(Cl)cc4)C3=O)C2)c(OC)c1` (configuration not stated) stands 1.68%; under `O=C(NC(=O)c1cc(OCC(F)(F)F)ccc1OCC(F)(F)F)Nc1ccccc1`, -0.0973%.
Regarding `CC(C)c1cccc(-c2csc(C(O)c3ccccc3)n2)c1` (configuration not stated), the activity change is -0.363%.
Then `COc1c(Br)cc2c(C)c(C(=O)N3CCOCC3)oc2c1Br`, with -0.84%; and `CCCCC(CC)CNC(=O)CCCCn1c(=O)[nH]c2ccsc2c1=O` (configuration not stated), with 1.33%; and `Cc1c(CN2CCC(CO)(CCOc3ccccc3)CC2)[nH]c2ccc(Cl)cc12`, with -56% (active).
As to `O=C(NCc1ccncc1)C(=O)NCC1OCCN1S(=O)(=O)c1ccc(Br)cc1` (configuration not stated), the activity change is -45.4% (active).
Then `Cc1c(C(=O)Nc2cccc(S(=O)(=O)N3CCOCC3)c2)oc2ccccc12`, with -1.92%; and `Cc1ccc2c(c1)N(C(=O)CCC(=O)NCc1cccnc1)CCO2`, with -3.52%.
Regarding `CCCc1nc2c(C)cc(-c3nc4ccccc4n3C)cc2n1Cc1ccc(-c2ccccc2C(=O)O)cc1`, the activity change was -0.702%.
Then `CC12CN(Cc3ccccc3)CC(C)(CN(Cc3ccccc3)C1)C2=NO`, with 1.91%.
For the compound `COC(=O)c1ccc(COc2cc([N+](=O)[O-])cc3cccnc23)cc1`, the activity change was -0.442%.
Under `CSc1nnc2c(n1)OC(c1cn(C)c3ccccc13)N(C(C)=O)c1ccccc1-2` (configuration not stated) stands -0.161%; under `CC(C)N1C(=O)C2C(C(=O)NC3CCCCC3)C3C=CC2(O3)C1C(=O)NC1CCCC1` (configuration not stated), -2.56%.
With `O=C(Nc1ccccc1-c1nnn(CC(=O)N2CCN(c3ccccc3)CC2)n1)c1cccs1`, the activity change was -3.64%.
Under `Brc1ccc(-c2csc(N/N=C/c3ccc4c(c3)OCO4)n2)cc1` stands -49.7% (active); under `COc1ccc2c(c1)C(=O)CC(c1ccccc1)O2` (configuration not stated), 0.324%; under `CC(=O)c1c(C)n(-c2ccc(N(C)C)cc2)c2ccc(OCC(N)=O)cc12`, 0.0827%.
Then `CC1(C)CC[C@]2(C(=O)O)CC[C@]3(C)C(=CCC4[C@@]5(C)CC[C@H](O)C(C)(C)C5[C@H](O)C[C@]43C)[C@@H]2C1` (some centres not stated), with 0.294%.
With `COc1ccccc1N1CCN(C(=O)CSc2ncnc3c2cnn3-c2ccc(C)c(C)c2)CC1`, the activity change is -0.613%.
On to `Cc1ccc(-c2c(C)n([O-])c3c([n+]2=O)CCC3)cc1`, for which the activity change is -0.716%.
Regarding `NC1=NC(c2ccc([N+](=O)[O-])cc2)N(c2ccc(F)cc2)C(N)=N1` (configuration not stated), the activity change was 1.53%.
Then `COc1ccc(CC(=O)c2ccc(O)cc2O)cc1OC`, with -38.8% (active).
With `CCOCCCN1C(=O)C2C(C(=O)Nc3ccc(OCC)cc3)C3C=CC2(O3)C1C(=O)NC1CCCCC1` (configuration not stated), the activity change is -2.83%.
On to `Cc1c(CC(=O)NCC(=O)NCC(=O)O)c(=O)oc2cc3oc4c(c3cc12)CCCC4`, for which the activity change is -2.16%.
Under `COc1ccc(CCNC(=O)CS(=O)(=O)Cc2nc(-c3ccc(C)cc3)oc2C)cc1OC` stands -1.25%.
